# Measured values as given in the supplement of paper PMC6555819.
# Assays:
# Experiment in all cases: PBM binding z-score (relative to random genomic background probes); higher = stronger binding; sequences stand for … in GC…GCGATTGACAGCGTAGAATGAAGG
# [1] = test system: RARb homodimer (NR concentration 270 nM)
# In short: (§1)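 Binding z-scores take random background probes as their reference. They come from custom Agilent 4×180K protein-binding microarrays incubated 1 h with ligand-free nuclear receptor dimers, with antibodies against each partner (one per run) detecting binding. Scanned fluorescence was regression-normalized.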
# [2] = test system: RARg:RXRa (NR concentration 270 nM, RXRa partner concentration 90 nM)
# In short: as §1
# [3] = test system: RARg homodimer (NR concentration 270 nM)
# In short: as §1
# [4] = test system: RXRa DBDmut IVT, anti-RXR (DBD mutation: RXRa K156A/R161A, NR concentration 90 nM)
# In short: as §1
# [5] = test system: RXRa homodimer (NR concentration 180 nM)
# In short: as §1
# [6] = test system: THRa:RXRa (NR concentration 90 nM, RXRa partner concentration 90 nM)
# In short: as §1
# [7] = test system: THRa homodimer (NR concentration 90 nM)
# In short: as §1
# [8] = test system: VDR homodimer (NR concentration 270 nM)
# In short: as §1
Sequence,PBM binding z-score [1],PBM binding z-score [2],PBM binding z-score [3],PBM binding z-score [4],PBM binding z-score [5],PBM binding z-score [6],PBM binding z-score [7],PBM binding z-score [8]
ATCGTAAGGTCGACGAGGTGAGTATACACCGTTT,2.31,3.18,3.23,1.37,3.01,3.89,2.39,1.63
ACTTACCGGTCAACGAGGTTATAGCACGCGTATA,2.92,3.45,3.85,1.25,2.27,2.69,1.21,2.26
GCTGGTTGGTCAGTAAAAGGTCACACACCGGTCG,5.18,5.81,5.42,0.18,5.73,3.5,2.21,2.29
TCATATGGGTAAACAGGTGAAAGTCCGTAAGTTA,0.47,0.0718,-0.135,0.95,0.566,0.434,-0.368,-0.103
CGTCCAAGGTCAGCACGTCAGTGAAAGCGACGTG,4,5.13,5.75,2.51,3.83,3.43,1.9,0.904
TTTTGTAGATCAGCAGGTTAAGAAAGCTGGCCAA,0.145,-0.111,-0.252,-0.708,0.104,0.144,-0.308,-0.168
CCTGCAAGGTCATGGTCAGCTAATCTACAGTATG,4.17,6.01,6.24,3.84,6.36,4.04,2.86,2.64
ATCGAAAGGTTGAAGGTGAGTATACCCACCCGAA,0.919,1.45,1.24,-0.0221,2.38,0.997,-0.184,0.162
ATCTCTAGGTAACCAAGTACAGTGAATGCCGAAC,0.221,0.424,0.577,0.152,0.115,0.827,0.385,0.365
ATCTCTAGGTTACCAAGTTCAGTGAATGCCGAAC,2.58,1.88,1.79,1.48,1.26,1.97,1.14,3.3
ATATGTAGGTTGCATCCGGGTCATTCAGGCTATG,2.16,2.04,1.12,0.735,2.28,3.03,1.96,2.66
CGTCAAAGTTCAACTAAGGTAACATAAAGCACGC,4.23,5.98,6.47,4.9,5.01,5.25,1.77,3.89
TCAGACAGGTGAAGGTAACTCGGGTACGCAGTCG,1.04,0.783,0.664,1.16,1.23,1.66,0.72,0.873
ATACGTAGGTTAAGGGTCATTCAGGTTGGTTCGC,4.06,5.01,3.58,2.11,6.29,3.72,1.6,4.36
CCTCGGAGGACAGAAGGTCAGCGCTGTCCGCTTT,4.09,4.02,3.84,0.468,2.54,2.57,-0.027,0.0447
CCTCGGAGGACAAGAGGAGGTCAGAGCTGCCAGA,2.96,2.87,2.83,0.0626,1.58,2.55,0.679,0.697
TAGCCGAGGTCATTGGGCCAGTATAGTACGCATC,3.98,5.93,5.86,4.42,6.61,4.01,2.77,5.01
CGAGACAGGTGAAAGGTAACTCAGTCTGGTACGC,0.817,1.2,0.702,-0.262,2.11,0.861,-0.303,-0.342
AGAACGAGGTTACCAAAGATCAGGGAAACGCTTG,0.645,1.94,1.91,0.737,2.66,2.31,0.23,0.242

Sequence,PBM binding z-score [1],PBM binding z-score [2],PBM binding z-score [3],PBM binding z-score [4],PBM binding z-score [5],PBM binding z-score [6],PBM binding z-score [7],PBM binding z-score [8]
TCTTGTAGATCAATAGAGGCTAAGAAAGTGCGCT,-0.029,0.139,-0.0605,0.703,0.213,0.676,-0.939,-0.123
ATATGTAGGTTATCGGGTAATTCAGTTTGCGCAT,0.9,0.94,0.821,0.617,1.05,1.29,1.26,1.3
TAGACTAGGTCATTCAGGGGCCAGTATAGAAAGC,3.07,5.47,4.47,1.33,2.82,3.29,0.816,1.63
GCTAGCAGGCCATTTGGGTCACCCAATGACGGGC,2.08,1.52,1.58,-0.734,1.16,2.19,0.834,0.435
ACTTACGGGTCAGCGAGGTTATAGCACGCGTATA,3.53,4.79,4.61,1.45,4.69,3.83,1.06,2.44
ATATGTAGGTGAGCTGGGGTCATTCAGACTAGGC,3.97,4.01,2.84,1.57,5.56,5.14,3.37,4.43
TCATATAGGTAAAAGGTGAAAGCCGGTGTGGTAA,1.74,2.11,0.955,1.45,2.92,1.56,8.19e-05,-0.0743
TCTTGTAGATCAATAGAGGTTAATAAAGTGCGCT,1.15,0.715,0.545,0.551,1.33,2.36,-0.525,0.459
TCTTGTAGACCAAGCAGGTTAAGAAAGCCTGAGT,0.377,0.0625,-0.186,0.787,0.346,0.395,-0.407,0.173
TCAGACAGGTGAAGGTTACTCAGGTACGCAGTCG,1.84,1.16,1.17,1.54,1.72,2.58,0.799,0.58
AGAATGAGGTTATACTTAGATCAGGGAAGAAAGT,0.8,1.56,1.14,1.87,1.87,1.96,0.882,0.999
GTACCAAGGTGAATAGTTCGTTGATGAGTAGGCG,1.71,1.94,1.34,-0.0101,0.854,1.39,0.601,0.698
CGTCCAGGGTCAAGGTCAGTGAAAGAGACTCGAA,4.96,6.51,6.69,2.77,6.61,4.19,2.79,2.98
TATCCTAGGTCATGGGCCAGTATACCACGCGAAC,3.35,4.47,5.04,0.933,3.99,3.54,2.41,1.05
CGTCCAAGATCAGAGAGGTCAGTGAATGCCGAGT,3.9,2.95,3,0.949,2.5,2.64,0.926,2.37
CCTTACGGGTCACCAGGTTATAGCACGACGAGCG,3.75,5.68,5.33,0.805,6.06,3.45,0.878,1.09
TCATATAGGTAAAGGTGAAATTCGAACGATATGA,1.3,1.56,1.28,0.746,2.19,1.37,-0.553,-0.144
CCGAGTAGGTTAAGGGGCATTCAGGCAACGGTGA,1.56,1.08,0.926,0.277,1.43,1.32,0.369,0.685
ATACCAAGGTGATGGTGAGGTCGTTGATACTAAC,1.83,1.84,0.644,0.506,1.11,3.24,2.44,2.63

Sequence,PBM binding z-score [1],PBM binding z-score [2],PBM binding z-score [3],PBM binding z-score [4],PBM binding z-score [5],PBM binding z-score [6],PBM binding z-score [7],PBM binding z-score [8]
ATCGAAAGGTCGACGTGAGTATAGAGAAAGGGAA,2.07,3.93,3.91,1.34,3.94,1.79,-0.87,0.464
CCTCGGAGGACAACAGGAGGACAGAGCTGCCAGA,1.1,1.11,1.41,-0.107,0.167,1.61,0.577,0.157
CTCGAAAGGTCGTGCTCAGGTGATTATACCAAAC,2.98,4.97,4.05,2.27,4.89,3.89,1.39,1.25
CATACAGGATCAGCTAGGCCAGAGTAGGGACGGC,-0.0161,-0.112,0.213,-0.652,-0.0715,-0.122,0.03,0.0286
CTCGAATGGTCGTGCTCAGGTGAGTATACCAAAC,0.249,-0.157,-0.12,-0.0041,-0.189,1.11,0.835,-0.378
TAGCCTAGGTAATGGGCCAGTATACCACGCGAAC,-0.381,-0.234,-0.0696,-1.16,-0.0912,-0.354,-0.5,-0.715
CAGCCTCGGTCAGGGCCAGTATAGGAGGAACGTT,1.31,0.85,1.86,-0.961,-0.355,-0.5,-0.413,-0.875
ATCTTTAGGTAACCAAGTTCAGTGAATGCCGAAC,1.55,0.783,1.04,1.36,0.709,2.07,1.25,2.66
CGTCTAAGTTCAACTAAGGTAACGTAAAGCACGC,3.13,4.18,4.79,4.84,3.54,4.95,2.6,4.24
TCGATTAGTTGATTAGGGCAACCGAAACAGCGGA,0.521,0.102,0.329,0.535,0.0192,0.565,0.154,-0.306
AGAACGAGGGCAATGAGTTGATCGCACGGGTGGC,0.965,0.967,1.42,2.25,0.774,1.14,-0.233,3.08
TCATATAGATAAACAGGTGAAAGTCCGTAAGTTA,0.615,0.467,0.388,1.94,1.33,0.561,0.191,0.676
AATACAGGGTCATCGTAGGCCAGAGCACGCACAG,3.55,5.92,5.24,3.61,6.36,4.52,1.4,3.18
CGTAGCAGGCCAGGGTCACTCAAGCATTTCGCTT,2.51,3.02,2.53,0.749,3.36,2.84,1.33,1.18
TCTTGTAGGTCAGCAGGTTAAGAAAGCTGGCCAA,3.05,4.48,4.43,0.785,3.23,1.97,-0.325,0.0594
CCTAATAGTTGACCATAAGGGCAACCGAAGCTCG,2.04,1.61,1.18,0.375,0.786,2.02,0.988,0.915
TATACAGGGTCCAAGGCCAGAGTACGAATGTCGA,1.18,0.986,1.15,1.17,0.823,0.402,0.398,2.03
TCTATTAGTTGAAGGGCAACCTACGAGTCCGTTT,1.2,0.698,0.806,1.51,0.858,0.233,-0.0206,1.42
CTCGAAAGGTCGGTTGAGGTGAGTATCCGGATAA,2.38,2.82,2.94,0.858,2.31,5.01,1.34,0.136
